Assay results published in article PMC5540273 (PLoS ONE, 2017).

How the values were obtained:
Conditions in all cases: concentration: 1 μM, replicates: in singlicate; n = 1
[1] = tested on: EPHB3
[2] = tested on: EPHB4
[3] = tested on: EPHB6
[4] = tested on: ERBB2
[5] = tested on: ERBB3
[6] = tested on: ERBB4
[7] = tested on: T1, ERK1
T1 construct: gene MAPK3

[8] = tested on: T2, ERK2
T2 construct: gene MAPK1

[9] = tested on: T3, ERK3
T3 construct: gene MAPK6

[10] = tested on: T4, ERK4
T4 construct: gene MAPK4

[11] = tested on: T5, ERK5
T5 construct: gene MAPK7

[12] = tested on: T6, ERK8
T6 construct: gene MAPK15

[13] = tested on: ERN1
[14] = tested on: T7, FAK
T7 construct: gene PTK2

[15] = tested on: FER
[16] = tested on: FES
[17] = tested on: FGFR1
[18] = tested on: FGFR2
[19] = tested on: FGFR3
[20] = tested on: FGFR4
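Further: KINOMEscan kinase panel screen.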

Row | Structure (SMILES) | %Inh [1] [%] | %Inh [2] [%] | %Inh [3] [%] | %Inh [4] [%] | %Inh [5] [%] | %Inh [6] [%] | %Inh [7] [%] | %Inh [8] [%] | %Inh [9] [%] | %Inh [10] [%] | %Inh [11] [%] | %Inh [12] [%] | %Inh [13] [%] | %Inh [14] [%] | %Inh [15] [%] | %Inh [16] [%] | %Inh [17] [%] | %Inh [18] [%] | %Inh [19] [%] | %Inh [20] [%]
1 | COc1ccc(-n2cnc3c(N)ncnc32)cc1 [SKF-97236] | 0 | 0 | 1 | 7 | 0 | 1 | 14 | 9 | 0 | 0 | 0 | 40 | 0 | 13 | 13 | 0 | 27 | 0 | 0 | 18
2 | CN1C(=O)C(Nc2ccccc2)=C(c2ccccc2)C1=O [SB-300079] | 0 | 0 | 0 | 20 | 28 | 18 | 0 | 10 | 9 | 31 | 0 | 2 | 17 | 0 | 0 | 0 | 0 | 0 | 0 | 0
3 | CCCC(=O)Nc1n[nH]c2ncc(-c3cccc4ccccc34)cc12 [SB-642057] | 0 | 0 | 41 | 11 | 0 | 26 | 8 | 0 | 0 | 22 | 0 | 0 | 0 | 8 | 3 | 0 | 0 | 0 | 0 | 19
4 | CN(C)c1cc(-c2ccc3c(N)n[nH]c3c2)nc(N)n1 [GSK2219329] | 9 | 13 | 3 | 25 | 0 | 30 | 15 | 0 | 11 | 0 | 0 | 0 | 0 | 0 | 16 | 0 | 0 | 2 | 7 | 0
5 | Nc1nc(-c2ccccc2F)c(-c2ccnc3ccccc23)s1 [GW560459] | 0 | 1 | 0 | 71 | 0 | 36 | 10 | 0 | 0 | 0 | 0 | 0 | 0 | 0 | 13 | 0 | 0 | 0 | 0 | 75
6 | COc1cc2nccc(Nc3cccc(Oc4ccccc4)c3)c2cc1OC.Cl [GW284543] | 0 | 0 | 79 | 24 | 66 | 31 | 18 | 0 | 0 | 10 | 26 | 13 | 8 | 23 | 30 | 4 | 17 | 26 | 6 | 8
7 | CCn1c(-c2ccoc2)nc2cnccc21 [SB-733887] | 17 | 0 | 26 | 8 | 14 | 0 | 0 | 0 | 12 | 11 | 0 | 0 | 0 | 0 | 20 | 0 | 0 | 0 | 0 | 20
8 | FC(F)(F)c1ccc(-c2ncn(CCCN3CCOCC3)c2-c2ccncc2)cc1 [SB-217780] | 0 | 9 | 18 | 16 | 0 | 47 | 0 | 0 | 7 | 0 | 0 | 1 | 26 | 1 | 9 | 4 | 90 | 0 | 6 | 1
9 | Nc1nc(N)c2nc(-c3ccccc3)[nH]c2n1 [SKF-12778] | 0 | 13 | 39 | 22 | 4 | 0 | 7 | 5 | 6 | 0 | 0 | 41 | 11 | 6 | 14 | 0 | 16 | 32 | 21 | 12
10 | CCc1nc(-c2cccc(C)c2)c(-c2ccncc2)s1 | 7 | 14 | 0 | 48 | 0 | 5 | 0 | 12 | 0 | 12 | 4 | 6 | 0 | 99.9 | 13 | 0 | 0 | 0 | 0 | 0
11 | Cc1nn2c(=O)cc(N3CCOCC3)nc2n1Cc1cccc(Cl)c1Cl [GSK2342769] | 16 | 16 | 0 | 0 | 0 | 0 | 0 | 0 | 0 | 5 | 0 | 18 | 0 | 0 | 14 | 6 | 1 | 30 | 15 | 5
12 | COc1cc2ncn(-c3cc(OCc4ccc(S(C)(=O)=O)cc4)c(C(N)=O)s3)c2cc1OC [GW869979] | 0 | 0 | 38 | 0 | 11 | 0 | 10 | 2 | 6 | 0 | 0 | 12 | 6 | 2 | 0 | 0 | 0 | 5 | 4 | 0
13 | Cl.NS(=O)(=O)c1cccc(Nc2cc(-c3ccc(F)cc3)n[nH]2)c1 [GW824645] | 0 | 0 | 0 | 4 | 17 | 0 | 0 | 0 | 0 | 0 | 0 | 3 | 21 | 0 | 41 | 0 | 0 | 0 | 0 | 0
14 | O=C1NC(=O)C(c2ccccc2)=C1Nc1cccc(O)c1 [SB-390534] | 0 | 0 | 0 | 0 | 0 | 3 | 0 | 0 | 0 | 0 | 0 | 0 | 0 | 0 | 0 | 0 | 11 | 0 | 10 | 1
15 | COc1ccc(-c2coc3ccc(-c4nnc(SCc5cccc(C#N)c5)o4)cc23)cc1 | 6 | 0 | 0 | 14 | 0 | 0 | 0 | 26 | 0 | 0 | 0 | 14 | 11 | 0 | 10 | 7 | 11 | 13 | 17 | 17
16 | COc1cccc(C2=C(N(C)c3ccccc3)C(=O)NC2=O)c1 [SB-334865] | 3 | 0 | 11 | 41 | 0 | 0 | 7 | 0 | 0 | 46 | 0 | 0 | 0 | 0 | 0 | 0 | 0 | 0 | 3 | 19

Row | Structure (SMILES) | %Inh [1] [%] | %Inh [2] [%] | %Inh [3] [%] | %Inh [4] [%] | %Inh [5] [%] | %Inh [6] [%] | %Inh [7] [%] | %Inh [8] [%] | %Inh [9] [%] | %Inh [10] [%] | %Inh [11] [%] | %Inh [12] [%] | %Inh [13] [%] | %Inh [14] [%] | %Inh [15] [%] | %Inh [16] [%] | %Inh [17] [%] | %Inh [18] [%] | %Inh [19] [%] | %Inh [20] [%]
17 | CCS(=O)c1ccc(-c2coc3ccc(-c4nnc(C)o4)cc23)cc1 (centres unmarked) | 0 | 9 | 3 | 8 | 3 | 9 | 0 | 13 | 0 | 0 | 0 | 0 | 16 | 0 | 11 | 7 | 9 | 10 | 7 | 0
18 | O=c1cc(N2CCOCC2)nc2n(Cc3ccc(F)c(Cl)c3)ccn12 [GSK2297099] | 8 | 15 | 5 | 0 | 0 | 24 | 0 | 0 | 0 | 25 | 2 | 0 | 0 | 0 | 0 | 0 | 0 | 0 | 0 | 0
19 | COC(=O)c1c(-c2ccccc2)c2cc(C)ccc2c(=O)n1Cc1ccccc1 | 45 | 1 | 0 | 5 | 0 | 0 | 0 | 9 | 0 | 0 | 0 | 0 | 0 | 0 | 0 | 0 | 0 | 0 | 0 | 0
20 | Cc1nc(N(C)[C@H]2CN(C(=O)CC#N)CC[C@H]2C)c2cc[nH]c2n1 | 6 | 9 | 19 | 7 | 0 | 0 | 8 | 13 | 5 | 19 | 7 | 1 | 12 | 0 | 0 | 9 | 1 | 6 | 0 | 0
21 | COc1cccc(C2=C(Nc3cccc(C(=O)O)c3)C(=O)NC2=O)c1 [SB-390770] | 8 | 7 | 21 | 6 | 16 | 0 | 0 | 0 | 2 | 0 | 0 | 36 | 0 | 3 | 40 | 0 | 50 | 71 | 48 | 14
22 | Cc1cccc(-c2cc(-c3c[nH]nc3-c3ccccn3)ccn2)c1 [GW679395] | 25 | 22 | 74 | 19 | 0 | 36 | 0 | 0 | 0 | 19 | 0 | 0 | 0 | 0 | 4 | 0 | 0 | 0 | 0 | 4
23 | CCS(=O)(=O)c1ccc(OC)c(Nc2ncc(-c3ccc(F)cc3)o2)c1.Cl [GW591947] | 0 | 0 | 0 | 13 | 0 | 0 | 8 | 7 | 13 | 21 | 0 | 0 | 8 | 0 | 29 | 0 | 3 | 0 | 0 | 12
24 | CCC(=O)c1c(-c2ccccc2)c2cc(Cl)ccc2c(=O)n1Cc1cc(S(C)(=O)=O)n(CCC(C)(C)O)n1 | 9 | 0 | 21 | 0 | 7 | 20 | 12 | 32 | 14 | 14 | 15 | 0 | 18 | 10 | 10 | 5 | 0 | 22 | 29 | 8
25 | COc1cc2ncn(-c3cc(OCc4ccncc4)c(C(N)=O)s3)c2cc1OC [GSK336313] | 0 | 10 | 22 | 0 | 0 | 22 | 0 | 0 | 28 | 46 | 0 | 0 | 23 | 0 | 24 | 0 | 0 | 0 | 7 | 2
26 | Nc1n[nH]c2nnc(-c3ccccc3)c(-c3ccccc3)c12 [GW554060] | 43 | 8 | 17 | 27 | 16 | 32 | 0 | 0 | 3 | 0 | 0 | 50 | 7 | 0 | 21 | 0 | 4 | 25 | 32 | 1
27 | COc1ccc(Nc2nccc(N3CCC(NS(=O)(=O)c4ccc(NC(C)=O)cc4)C3)n2)cc1 (centres unmarked) [GSK1379729] | 35 | 25 | 28 | 20 | 18 | 0 | 20 | 10 | 6 | 0 | 0 | 53 | 0 | 0 | 24 | 5 | 8 | 29 | 18 | 98.5
28 | C[C@@H]1CC[C@H](C(=O)NC2CCCCC2)CN1c1cc(-c2ccc3c(N)n[nH]c3c2)nc(N)n1 [GSK2291363] | 20 | 21 | 96.7 | 21 | 0 | 35 | 14 | 25 | 21 | 28 | 0 | 1 | 17 | 0 | 41 | 0 | 4 | 8 | 17 | 12
29 | CCC(=O)c1c(-c2ccccc2)c2cc(Cl)ccc2c(=O)n1Cc1cc(S(C)(=O)=O)n(CC(N)=O)n1 | 0 | 0 | 15 | 39 | 0 | 0 | 0 | 0 | 0 | 0 | 0 | 0 | 0 | 0 | 0 | 0 | 6 | 9 | 2 | 0
30 | Cc1ccccc1COc1cc(-n2cnc3cc(Cl)ccc32)sc1C(N)=O [GW813349] | 0 | 10 | 17 | 14 | 54 | 0 | 1 | 0 | 0 | 0 | 0 | 9 | 0 | 5 | 0 | 2 | 12 | 3 | 0 | 0
31 | Cc1ccc(Oc2ccc(Nc3ncnc4cc[nH]c34)cc2C)cn1 | 26 | 28 | 53 | 100 | 24 | 29 | 0 | 26 | 0 | 7 | 5 | 0 | 21 | 8 | 15 | 23 | 10 | 0 | 4 | 11
